For nine compounds, Potency, outcome and activity change, positive = activation results are on record in PubChem BioAssay (Tox21).

The nature of experiment [1]: qHTS assay to identify small molecule antagonists of the estrogen related receptor (ERR) signaling pathway from Tox21 library - cell viability counter screen (AID 1224834). Also: nearly all actives have a fitted effect of over 30% in size. Also: potency is read from the fitted curve at half-maximal effect. Put shortly:
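In this quantitative HTS format, ERR cells receive compounds in DMSO and are incubated for 17.5 h at 37 C. Live-cell protease activity is then detected with CellTiter-Fluor.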

For experiment [2], the target named is Luciferin 4-monooxygenase (Photinus pyralis) (UniProt P08659). The experiment in a line: qHTS assay to identify small molecule inhibitors of firefly luciferase (AID 1224835). Also: nearly all actives have a fitted effect of over 25% in size. Also: potency is read from the fitted curve at half-maximal effect. Put shortly: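 Inhibition of purified Photinus luciferase is measured by luminescence. Substrate levels (D-luciferin, ATP) sit at their KM values. Each compound is tested in a concentration series.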
Chain of Luciferin 4-monooxygenase (Photinus pyralis) (P08659 whole entry, looked up): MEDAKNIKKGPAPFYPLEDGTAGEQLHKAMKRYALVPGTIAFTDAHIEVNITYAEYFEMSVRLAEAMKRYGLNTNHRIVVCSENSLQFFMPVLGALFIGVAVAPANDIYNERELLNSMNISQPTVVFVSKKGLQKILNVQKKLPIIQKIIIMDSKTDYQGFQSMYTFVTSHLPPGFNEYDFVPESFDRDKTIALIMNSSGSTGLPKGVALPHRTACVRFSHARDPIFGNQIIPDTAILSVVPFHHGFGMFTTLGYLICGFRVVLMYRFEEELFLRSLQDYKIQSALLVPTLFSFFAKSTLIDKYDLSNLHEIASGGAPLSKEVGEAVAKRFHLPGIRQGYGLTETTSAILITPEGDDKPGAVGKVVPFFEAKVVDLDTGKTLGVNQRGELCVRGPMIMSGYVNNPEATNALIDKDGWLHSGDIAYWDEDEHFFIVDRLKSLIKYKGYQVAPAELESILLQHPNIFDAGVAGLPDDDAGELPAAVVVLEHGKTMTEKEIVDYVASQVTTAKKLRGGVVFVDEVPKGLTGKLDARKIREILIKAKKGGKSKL

Experiment [3] is described as follows: qHTS assay to identify small molecule agonists of the constitutive androstane receptor (CAR) signaling pathway - cell viability counter screen (AID 1224836). Also: nearly all actives have a fitted effect of over 45% in size. Also: potency is read from the fitted curve at half-maximal effect. Put shortly: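 Using CellTiter-Fluor, viability of HepG2 cells harbouring hCAR and CYP2B6-2.2kb was measured following 23 h incubation with a 15-concentration compound series plus PK11195 (0.75 uM final).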

A short description of experiment [4]: qHTS assay to identify small molecule antagonists of the constitutive androstane receptor (CAR) signaling pathway - cell viability counter screen (AID 1224837). Also: nearly all actives have a fitted effect of over 45% in size. Also: potency is read from the fitted curve at half-maximal effect. Put shortly: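 In quantitative HTS format, compounds at 15 concentrations were applied to HepG2 cells double-transfected with hCAR and CYP2B6-2.2kb under 50 nM CITCO stimulation; live-cell protease activity was read after 23 hr via CellTiter-Fluor.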

Experiment [5] is described as follows: qHTS assay to identify small molecule antagonists of the estrogen related receptor signaling pathway with the pleiotropic PPARgamma coactivator (PGC) from Tox21 10K library - cell viability counter screen (AID 1224840; active = well fitted cell-killing curve with a large enough effect in the repeat runs, not every such curve was filed as active; also: nearly all actives have a fitted effect of over 40% in size; also: potency is read from the fitted curve at half-maximal effect). Put shortly:
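Viability counter screen, PGC/ERR cells: 17.5 h compound exposure at 37 C, CellTiter-Fluor fluorescence endpoint.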

Experiment [6] addresses Thyrotropin receptor (Homo sapiens) (UniProt P16473). The experiment in a line: qHTS assay to identify small molecule agonists of the thyroid stimulating hormone receptor (TSHR) signaling pathway (AID 1224843; calls by dose curve; also: nearly all actives have a fitted effect of over 45% in size). In short, it runs like this:
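Agonist activity read as cAMP rise via d2/cryptate HTRF competition, 1 h room-temperature detection, in HEK293 cells expressing TSHR. Fifteen-point titrations, each run in triplicate, with a 30 min room-temperature incubation beforehand.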

Experiment [7] in a line: qHTS assay to identify small molecule agonists of the hypoxia (HIF-1) signaling pathway - cell viability counter screen (AID 1224844; calls by dose curve; also: nearly all actives have a fitted effect of over 50% in size). In short, it runs like this:
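Same wells as the HIF-1 reporter screen; ME-180 cells carrying HRE-bla, 17 hr treatment at 37C; CellTiter-Glo luminescence read after 30 min at room temperature.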

Experiment [8] can be described thus: qHTS assay to identify small molecule agonists of the hypoxia (HIF-1) signaling pathway (AID 1224846; active = well fitted activation curve with a large enough effect in the signal ratio in the repeat runs, not every such curve was filed as active; the % refers to the signal ratio). Put shortly:
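In ME-180 cells bearing an HRE-bla construct, 17 h treatment with DMSO-dissolved compounds at 37C was followed by CCF4-AM loading to quantify reporter induction.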

Experiment [9] in a line: qHTS assay to identify small molecule agonists of H2AX - cell viability counter screen (AID 1224847; calls by dose curve; also: nearly all actives have a fitted effect of over 30% in size; also: potency is read from the fitted curve at half-maximal effect). Put shortly:
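Quantitative HTS viability measurement: CHO-K1 wild-type cells in serum (10% FBS) medium, short 3 hr drug exposure at 37C with 0.76% DMSO, CellTiter-Glo luminescent detection.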

The nature of experiment [10]: qHTS RealTime-Glo MT Cell Viability Assay in HepG2 cells - 24 hour (AID 1224867). Also: nearly all actives have a fitted effect of over 50% in size. In short, it runs like this: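 HepG2 cells (600/well) were dispensed with RealTime-Glo reagents, incubated 5 h at 37 °C, then treated with compounds in DMSO for up to 40 h. Nonlytic NanoLuc luminescence reflecting viable cells was read at each stated time point.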
Experiment [11] can be described thus: qHTS RealTime-Glo MT Cell Viability Assay in HEK293 cells - 32 hour (AID 1224868). Also: nearly all actives have a fitted effect of over 50% in size. Also: potency is read from the fitted curve at half-maximal effect. Put shortly: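 HEK293 cells seeded with NanoLuc/prosubstrate reagent, rested 5 h at 37 C, then dosed and kept at 37 C up to 40 h. Nonlytic real-time luminescence from viable cells read at 0, 8, 16, 24, 32 and 40 h.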
Experiment [12] in a line: qHTS RealTime-Glo MT Cell Viability Assay in HepG2 cells - 40 hour (AID 1224870). Also: nearly all actives have a fitted effect of over 50% in size. Put shortly:
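Real-time viability: cells seeded at 600 per well together with NanoLuc and cell-permeant prosubstrate, compounds added after 5 h incubation. Luminescence tracked at 0, 8, 16, 24, 32 and 40 h of exposure.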

Experiment [13] is described as follows: qHTS assay to identify small molecule agonists of H2AX (AID 1224845; active = well fitted activation curve with a large enough effect in the signal ratio in the repeat runs, not every such curve was filed as active; the % refers to the signal ratio). Put shortly:
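Phospho-H2AX Ser139 measured by HTRF (ex 320 nm; em 665 and 620 nm) after 24 hr antibody incubation. Compounds, 15 concentrations, 0.76% DMSO, were applied to CHO-K1 cells for 3hr at 37C before lysis.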

The nature of experiment [14]: A CellTox Green Cytotoxicity Assay to monitor cytotoxicity in HEK293 cells - 0 hour (AID 1224869). Also: nearly all actives have a fitted effect of over 50% in size. In short, it runs like this:
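Homogeneous no-lysis format: HEK293 cell suspension mixed with CellTox Green reagent, seeded, incubated 5 h at 37 C/5% CO2, then dosed by pintool with compound in DMSO.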

Experiment [15] concerns the target Nuclear receptor subfamily 1 group I member 3 (Homo sapiens) (UniProt Q14994). The experiment in a line: qHTS assay to identify small molecule antagonists of the constitutive androstane receptor (CAR) signaling pathway (AID 1224838). Also: nearly all actives have a fitted effect of over 40% in size. Also: potency is read from the fitted curve at half-maximal effect. In short, it runs like this:
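CITCO-stimulated (50 nM final) HepG2 cells stably transfected with hCAR and CYP2B6-2.2kb luciferase were exposed to compounds at 15 concentrations for 24 h at 37 C/5% CO2. A luciferase reagent was added and luminescence recorded after 30 min.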

For experiment [16] the target is unchanged. The experiment in a line: qHTS assay to identify small molecule agonists of the constitutive androstane receptor (CAR) signaling pathway (AID 1224839).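 Also: HepG2 cells stably carrying human CAR and a CYP2B6 luciferase reporter; nearly all actives have a fitted effect of over 15% in size.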 In short, it runs like this: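 Double-stable HepG2 cells (hCAR, CYP2B6-2.2kb) seeded 4 h before compound addition. Exposure 24 h with 0.75 uM PK11195 final. Luciferase detected by ONE-Glo.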
A short description of experiment [17]: qHTS assay to identify small molecule antagonists of the estrogen related receptor signaling pathway with the pleiotropic PPARgamma coactivator (PGC) from Tox21 10K library (AID 1224841; call rule not given here; also: potency is read from the fitted curve at half-maximal effect). In short, it runs like this: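 In the PGC/ERR line, DMSO solutions of test chemicals are pin-delivered to 2,000 cells/well six hours after dispensing. Following eighteen hours' incubation, One-Glo reagent is added and luminescence recorded.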

Experiment [18] is described as follows: qHTS assay to identify small molecule agonists of the estrogen related receptor signaling pathway with the pleiotropic PPARgamma coactivator (PGC) from Tox21 10K library (AID 1224842). Also: nearly all actives have a fitted effect of over 15% in size. Also: potency is read from the fitted curve at half-maximal effect. In short, it runs like this:
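Luminescence from One-Glo (30 min, room temperature) measured after PGC/ERR cells had 18 h at 37 C with pinned compound (23 nL in DMSO). Cells had been seeded at 2,000 per well and pre-incubated 6 h.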

Experiment [19] in a line: qHTS assay to identify small molecule antagonists of the estrogen related receptor (ERR) signaling pathway from Tox21 library (AID 1224848). Also: nearly all actives have a fitted effect of over 50% in size. Also: potency is read from the fitted curve at half-maximal effect. In short, it runs like this: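 Luciferase luminescence (ONE-Glo, 30 min room temperature) was the read-out. Cells of the NTP-supplied ERR line, 2,000 per well, were given 6 h at 37 C before compound addition in DMSO and 18 h exposure at 37 C.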

Experiment [20] is described as follows: qHTS assay to identify small molecule agonists of the estrogen related receptor (ERR) signaling pathway from Tox21 library (AID 1224849; calls by dose curve; also: nearly all actives have a fitted effect of over 15% in size). The note with it: ERR reporter cell line, ONE-Glo luciferase, 18 h; at 92.4 µM (top of the series) unless noted. Put shortly: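 Reporter cells (ERR, NTP source) treated with Tox21 10K compounds 18 h, 37 C. Readout: ONE-Glo luminescence, 30 min RT.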

SMILES strings stand for the structures. A number with no mark means an inactive call. Inconclusive results are not listed. Active and inactive are the calls of the source. Unless noted, calls follow the shape of the dose curve; as a rule, active = well fitted curve in the direction sought with a large enough effect in the repeat runs; inconclusive = weak or mixed curves; inactive = no such curve, though single readings can be large; an effect the other way counts as inactive or inconclusive.
% is scaled to controls: 0 for no effect and ±100 for the full control effect.

Chain of Thyrotropin receptor (Homo sapiens) (P16473 whole entry, looked up): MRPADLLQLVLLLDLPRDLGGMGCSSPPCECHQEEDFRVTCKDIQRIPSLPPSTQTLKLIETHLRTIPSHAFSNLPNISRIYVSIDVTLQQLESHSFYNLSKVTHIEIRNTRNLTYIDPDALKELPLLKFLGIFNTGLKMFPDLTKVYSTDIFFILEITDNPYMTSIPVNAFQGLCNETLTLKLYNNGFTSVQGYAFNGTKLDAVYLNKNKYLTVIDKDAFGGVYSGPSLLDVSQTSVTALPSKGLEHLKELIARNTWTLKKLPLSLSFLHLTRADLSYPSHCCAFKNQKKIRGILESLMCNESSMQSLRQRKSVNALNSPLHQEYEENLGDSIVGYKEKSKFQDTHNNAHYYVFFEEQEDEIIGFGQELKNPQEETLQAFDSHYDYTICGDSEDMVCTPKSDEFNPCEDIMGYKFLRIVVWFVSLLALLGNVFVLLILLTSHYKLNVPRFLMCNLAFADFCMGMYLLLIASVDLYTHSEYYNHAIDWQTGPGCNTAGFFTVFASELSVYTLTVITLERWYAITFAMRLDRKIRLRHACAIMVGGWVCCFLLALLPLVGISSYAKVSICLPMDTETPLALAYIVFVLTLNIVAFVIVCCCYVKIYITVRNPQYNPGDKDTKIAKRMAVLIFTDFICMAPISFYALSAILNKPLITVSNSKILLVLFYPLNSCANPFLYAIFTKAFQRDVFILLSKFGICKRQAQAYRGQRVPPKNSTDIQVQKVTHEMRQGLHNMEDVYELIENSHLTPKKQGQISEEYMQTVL
Chain of Nuclear receptor subfamily 1 group I member 3 (Homo sapiens) (Q14994 whole entry, looked up): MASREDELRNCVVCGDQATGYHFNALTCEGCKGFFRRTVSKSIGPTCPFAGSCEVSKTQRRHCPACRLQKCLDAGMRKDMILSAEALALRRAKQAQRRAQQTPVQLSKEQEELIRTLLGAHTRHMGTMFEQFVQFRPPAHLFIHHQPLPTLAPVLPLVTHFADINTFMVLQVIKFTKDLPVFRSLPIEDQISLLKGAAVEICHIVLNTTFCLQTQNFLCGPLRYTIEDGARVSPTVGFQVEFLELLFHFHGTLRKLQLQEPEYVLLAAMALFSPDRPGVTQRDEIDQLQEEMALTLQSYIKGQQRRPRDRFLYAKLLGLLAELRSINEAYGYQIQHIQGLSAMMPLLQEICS

With `C=C(C)C(=O)OCCOC(=O)CC(C)=O`, the Potency entry in experiment [1], in [2], in experiment [3], in [4], in experiment [5] and in [6] was “inactive” each time. Further, the Potency result in experiment [7], in experiment [9], in experiment [10], in experiment [11] and in experiment [12] was “inactive” each time. The outcome in experiment [8] was inactive.
Turning to `C/C=C(\C)C(=O)OCCC(C)CCC=C(C)C` (configuration not stated), the Potency entry in experiment [1], in experiment [2], in experiment [3], in experiment [4], in experiment [5] and in experiment [7] was “inactive” each time. For the same compound, the Potency entry in [13], in experiment [10], in [11], in experiment [14] and in experiment [12] was “inactive” in each case. Besides, in experiment [8], the call was inactive.
For `O=C(O)c1cccnc1C(=O)O`, the Potency entry in experiment [1], in [2], in experiment [3], in experiment [4], in [5] and in experiment [6] was “inactive” each time. Moreover, the Potency entry in experiment [7], in [13], in experiment [9], in experiment [10], in [11] and in experiment [14] was “inactive” each time. Moreover, in [12], the Potency result is “inactive”.
Turning to `CCOCCn1c(C2CCN(CCc3ccc(C(C)(C)C(=O)O)cc3)CC2)nc2ccccc21`, the Potency entry in experiment [1], in experiment [2], in experiment [3], in [4], in [5] and in experiment [6] was “inactive” in each case. The Potency entry in experiment [7], in experiment [13], in [9], in [10], in experiment [11] and in experiment [14] was “inactive” in each case. In addition, in experiment [12], the Potency result was “inactive”. Also, in experiment [8], the outcome was inactive.
With `O=C(CCCN1CCN(c2ccc(F)cc2)CC1)NC1c2ccccc2CSc2ccccc21` (configuration not stated), the Potency entry in experiment [1], in [2], in experiment [16], in experiment [5], in experiment [6] and in [14] was “inactive” throughout. The Potency in [15] is 29.8 µM (active); in experiment [11], 19 µM (active). The compound was called inactive in experiment [8].
Take `C=CC(=O)NCOCC(C)C`: the Potency entry in experiment [1], in experiment [2], in experiment [3], in experiment [4], in [5] and in [6] was “inactive” in each case. For the same compound, the Potency result in experiment [13], in experiment [9], in [10], in [11] and in [12] was “inactive” each time. In addition, in [8], the result was inactive.
For the compound `NC(=O)N(O)[C@@H]1C=C[C@H](Oc2cccc(Oc3ccc(F)cc3)c2)C1`, the Potency entry in experiment [1], in experiment [4], in experiment [17], in experiment [6], in [7] and in experiment [13] was “inactive” in each case. In addition, the Potency entry in [9], in experiment [19] and in experiment [12] was “inactive” in each case. Further, the values for the Potency in experiment [2], in [18] and in experiment [11] were 31.7 µM (active), 27.3 µM (active) and 17.4 µM (active), respectively. Further, the outcome in [8] was inactive. The activity change, positive = activation in experiment [20] was -15%.
On to `CO[C@H]1C=CO[C@@]2(C)Oc3c(C)c(O)c4c(O)c(c5c(c4c3C2=O)=NC2(CCN(CC(C)C)CC2)N=5)NC(=O)/C(C)=C\C=C/[C@H](C)[C@H](O)[C@@H](C)[C@@H](O)[C@@H](C)[C@H](OC(C)=O)[C@@H]1C`, for which the Potency in experiment [1] was 47.5 µM (active); in experiment [3], 53.3 µM (active); in experiment [4], 47.5 µM (active); in experiment [5], 53.3 µM (active); in experiment [17], 23.8 µM (active); in experiment [9] it was 98.6 µM (active). The Potency is 30 µM (active) in experiment [19] and 38.1 µM (active) in experiment [11]. The Potency result in experiment [15], in [16], in [18], in experiment [14] and in [12] was “inactive” in each case. Besides, the call in experiment [8] was inactive. In experiment [20], the activity change, positive = activation was -63.3%.
For `CCC(C)(O)CCC=C(C)C` (configuration not stated), the Potency entry in experiment [1], in [2], in experiment [3], in experiment [4], in experiment [5] and in [6] was “inactive” in each case. The Potency entry in [13], in experiment [11], in experiment [14] and in experiment [12] was “inactive” in each case. In addition, the outcome in experiment [8] was inactive.
